Data from the supplement of paper PMC5662767.
Counter-ions that a name gives are not always drawn.

Test system: Drosophila S2 cl14 SmoIP sensor cells
Test: normalized SmoIP GFP fluorescence (untreated unstimulated = 0%, untreated Hh-stimulated = 100%); higher = more Smo activation sensor fluorescence
Details: compound concentration: 2 uM, 24 h
[1] = stimulation: Hh conditioned medium (+Hh)
[2] = stimulation: mock conditioned medium (-Hh)
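Further: flow cytometry read-out as median GFP intensity of gated cells, compounds added 30 min before Hh-conditioned or mock medium, mock-treated cells serving as unstimulated baseline.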

| Structure (SMILES) | normalized SmoIP GFP fluorescence [1] [%] | normalized SmoIP GFP fluorescence [2] [%] |
| --- | --- | --- |
| COc1ccc(-c2oc3c(CC=C(C)C)c(O[C@@H]4O[C@H](CO)[C@@H](O)[C@H](O)[C@H]4O)cc(O)c3c(=O)c2O[C@@H]2O[C@@H](C)[C@H](O)[C@@H](O)[C@H]2O)cc1 [Icariin] | 92.7 | -3.27 |
| O=c1cc(N2CCOCC2)oc2c(-c3ccccc3)cccc12 | 108 | -5.76 |
| CN(C)[C@@H](CCOc1cccc2ccccc12)c1ccccc1 [Dapoxetine-hydrochloride(Priligy)] | 115 | -13.2 |
| Cc1cccc(Nc2cc(Cl)nc(SCC(=O)O)n2)c1C | 93.8 | -14.3 |
| Cc1ccccc1C(C(=O)NC1CCCCC1)N(C(=O)Cn1ccnc1C)c1cccc(F)c1 (configuration not stated) | 111 | -1.97 |
| Nc1nccc(Oc2ccc(NC(=O)c3c[nH]cc(-c4ccc(F)cc4)c3=O)cc2F)c1Cl | 88.3 | -6.34 |
| C1=C/COCc2cc(ccc2OCCN2CCCC2)Nc2nccc(n2)-c2cccc(c2)COC/1 [pacritinib-sb1518] | 114 | 1.72 |
| CC(C)(C)c1cc(NC(=O)Nc2ccc(-c3cn4c(n3)sc3cc(OCCN5CCOCC5)ccc34)cc2)no1 | 110 | 8.79 |
| CC[C@H](Nc1ncnc2[nH]cnc12)c1nc2cccc(F)c2c(=O)n1-c1ccccc1 | 126 | -12.7 |
| COc1ccccc1N1CCN(CCCNc2cc(=O)n(C)c(=O)n2C)CC1 [urapidil-hydrochloride] | 110 | -7.96 |
| O=C1c2ccccc2C(=O)c2c1ccc(O)c2O [Alizarin] | 141 | -7.96 |
| O=C(Nc1ccccc1)N1CCN(c2nc(-c3ccccc3)ns2)CC1 | 104 | -0.889 |
| NS(=O)(=O)C#Cc1ccccc1 [pifithrin-u] | 103 | -0.0369 |
| CC(=O)O[C@]1(C(C)=O)CC[C@H]2[C@@H]3C=C(C)C4=CC(=O)CC[C@]4(C)[C@H]3CC[C@@]21C [Megestrol-Acetate] | 106 | -0.804 |
| N#CC1(c2ccc(NC(=O)c3cccnc3NCc3ccncc3)cc2)CCCC1 [Apatinib-YN968D1] | 96.7 | -1.34 |
| CC(C)C(=O)Oc1ccc(CO)cc1[C@H](CCN(C(C)C)C(C)C)c1ccccc1 [Fesoterodine-fumarate-Toviaz] | 110 | -4.53 |
| CC(=O)O[C@H]1CC[C@@]2(C)C(=CCC3C2CC[C@]2(C)C(c4cccnc4)=CCC32)C1 (some centres not stated) [Abiraterone-Acetate-CB7630] | 106 | -12.7 |
| CC#CCn1c(N2CCC[C@@H](N)C2)nc2c1c(=O)n(Cc1nc(C)c3ccccc3n1)c(=O)n2C [linagliptin-bi-1356] | 118 | -0.264 |
| COC(=O)c1ccc2c(c1)NC(=O)/C2=C(\Nc1ccc(N(C)C(=O)CN2CCN(C)CC2)cc1)c1ccccc1 | 108 | 7.92 |
| C[C@H](NC(=O)/C(C#N)=C/c1cccc(Br)n1)c1ccccc1 | 86.1 | 8.14 |
| COc1cc2nccc(Oc3ccc(NC(=O)Nc4cc(C)on4)c(Cl)c3)c2cc1OC | 111 | 1.89 |
| CN(C)C/C=C/C(=O)Nc1cc2c(Nc3ccc(F)c(Cl)c3)ncnc2cc1O[C@H]1CCOC1 | 121 | 7.92 |
| Cc1cccc(Nc2ccccc2C(=O)O)c1C [mefenamic-acid] | 111 | -1.23 |
| CC(C(=O)O)c1ccc2c(c1)CC(=O)c1ccccc1S2 (configuration not stated) [zaltoprofen] | 111 | -1.97 |

| Structure (SMILES) | normalized SmoIP GFP fluorescence [1] [%] | normalized SmoIP GFP fluorescence [2] [%] |
| --- | --- | --- |
| O=C(NC[C@H](O)CO)c1ccncc1Nc1ccc(I)cc1F | 182 | 46.7 |
| COc1cc2ncnc(Nc3ccc(Cl)cc3F)c2cc1OC | 99.3 | -4.13 |
| CC[C@H]1OC(=O)[C@H](C)[C@@H](O[C@H]2C[C@@](C)(OC)[C@@H](O)[C@H](C)O2)[C@H](C)[C@@H](O[C@@H]2O[C@H](C)C[C@H](N(C)C)[C@H]2O)[C@](C)(OC)C[C@@H](C)C(=O)[C@H](C)[C@@H](O)[C@]1(C)O [clarithromycin] | 147 | -6.97 |
| CC1=C(/C=C/C(C)=C/C=C/C(C)=C\C(=O)O)C(C)(C)CCC1 [Isotretinoin] | 106 | -7.27 |
| CCCCOc1cc(C(=O)NCCN(CC)CC)c2ccccc2n1 [dibucaine-cinchocaine-hcl] | 113 | 0.361 |
| COc1ccc(NS(=O)(=O)c2sc3ccc(Cl)cc3c2C)cc1N1CCNCC1 | 108 | 2.86 |
| CNCc1ccc(C)c(NC(=O)c2ccc(Nc3nc(-c4ccccc4)c4ccccc4n3)cc2)c1 | 124 | 11.6 |
| CN(C)C(=O)c1cc2cnc(Nc3ccc(N4CCNCC4)cn3)nc2n1C1CCCC1 | 98.3 | -0.265 |
| Clc1ccc2nsnc2c1NC1=NCCN1 [Tizanidine-hydrochloride] | 105 | -5.76 |
| Cc1cc(-c2ncc(CC(=O)Nc3ccc(-c4cnccn4)cn3)cc2C)ccn1 | 130 | -1.23 |
| Cc1c(NC(=O)OC[C@@H]2COCCN2)cn2ncnc(Nc3ccc4c(cnn4Cc4cccc(F)c4)c3)c12 | 128 | 16.5 |
| CN1CCC(=C2c3ccccc3CC(=O)c3sccc32)CC1 [ketotifen-fumarate-zaditor] | 118 | -13.9 |
| O=C(N/N=C/c1ccc(O)c(O)c1)c1cc2ccccc2cc1O [dynasore] | 129 | 1.24 |
| CCNC(=O)Nc1ccc(-c2nc3c(c(N4CCOC[C@@H]4C)n2)CCN(C2COC2)C3)cc1 | 93.3 | -0.151 |
| COc1ccc2c(c1)c(CC(=O)N1CCOCC1)c(C)n2C(=O)c1ccc(Cl)cc1 | 108 | -2.59 |
| Cc1cc(Cl)ccc1OCCCC(=O)NO [Droxinostat] | 95.2 | -5.76 |
| Cc1ccc(-c2cc(C(F)(F)F)nn2-c2ccc(S(N)(=O)=O)cc2)cc1 [Celecoxib] | 111 | 2.11 |
| CCOC(=O)[C@H](CCc1ccccc1)N[C@@H](C)C(=O)N1Cc2cc(OC)c(OC)cc2C[C@H]1C(=O)O [moexipril-hydrochloride] | 126 | 3.4 |
| NC1(Cc2ccc(Cl)cc2)CCN(c2ncnc3[nH]ccc23)CC1 | 115 | 8.36 |
| CC(C)c1cc(C(=O)N2Cc3ccc(CN4CCN(C)CC4)cc3C2)c(O)cc1O | 107 | 13.8 |
| C[C@@H]1C(=O)O[C@H]2C[C@@]34[C@H]5C[C@@H](C(C)(C)C)[C@]36[C@@H](OC(=O)[C@@H]6O)O[C@@]4(C(=O)O5)[C@]21O [ginkgolide-a] | 99.5 | -2.08 |
| Cc1cc(C)c2c(c1)[C@@H](N(Cc1cc(C(F)(F)F)cc(C(F)(F)F)c1)c1nnn(C)n1)CCCN2CC1CCC(C(=O)O)CC1 (some centres not stated) | 105 | -5.15 |
| C#C[C@]1(OC(C)=O)CC[C@H]2[C@@H]3CCC4=C[C@@H](OC(C)=O)CC[C@@H]4[C@H]3CC[C@@]21C [ethynodiol-diacetate] | 100 | -1.63 |
| CCCC(CCC)C(=O)O [Sodium-valproate] | 110 | -4.68 |

| Structure (SMILES) | normalized SmoIP GFP fluorescence [1] [%] | normalized SmoIP GFP fluorescence [2] [%] |
| --- | --- | --- |
| C=CC(=O)Nc1cc2c(Nc3ccc(F)c(Cl)c3)ncnc2cc1OCCCN1CCOCC1 [CI-1033(Canertinib)] | 109 | 13.8 |
| Nc1ncnc2n[nH]c(Nc3ccc(F)cc3)c12 | 89.9 | 2.64 |
| O=C1NC(=O)/C(=C/c2ccc3c(c2)OC(F)(F)O3)S1 | 114 | 7.01 |
| Nc1c(Br)cc(Br)cc1CN[C@H]1CC[C@H](O)CC1 [ambroxol-hcl] | 106 | -2.82 |
| CC1C(=O)OC2C(O)C34C5CC(C(C)(C)C)C36C(OC(=O)C6O)OC4(C(=O)O5)C12O (configuration not stated) [Ginkgolide-B] | 85.5 | 0.489 |
| O=C(O)Cc1ccccc1Nc1c(Cl)cccc1Cl [Diclofenac-sodium] | 110 | 4.03 |
| CCS(=O)(=O)N1CC(CC#N)(n2cc(-c3ncnc4[nH]ccc34)cn2)C1 | 110 | -0.775 |
| CCCCCCCN(CC)CCCC(O)c1ccc(NS(C)(=O)=O)cc1 (configuration not stated) [ibutilide-fumarate] | 108 | -6.16 |
| COc1cc(N2CCC(N3CCN(C)CC3)CC2)ccc1Nc1ncc(Cl)c(Nc2ccccc2S(=O)(=O)C(C)C)n1 | 109 | 10.2 |
| COc1c(C)c(C(=O)c2ccc(N)c(C(=O)O)c2)n2ccccc12 | 113 | -1.34 |
| CC1(C)CCC2=C(O1)c1ccccc1C(=O)C2=O [beta-lapachone] | 113 | -0.264 |
| O=C(O)Cc1cccc(OCCCN(Cc2cccc(C(F)(F)F)c2Cl)CC(c2ccccc2)c2ccccc2)c1 | 130 | -0.116 |
| Cc1ccc(C(=O)N(CCCN)[C@@H](c2oc3cc(Cl)ccc3c(=O)c2Cc2ccccc2)C(C)C)cc1 | 141 | 2.05 |
| COc1ccc(CC(C)NCC(O)c2ccc(O)c(NC=O)c2)cc1 (configuration not stated) [formoterol-hemifumarate] | 129 | -8.77 |
| Cc1ccc(C(=O)Nc2ccc(CN3CCN(C)CC3)c(C(F)(F)F)c2)cc1C#Cc1cnc2cccnn12 | 128 | 11.3 |
| Cc1cccc(-c2[nH]c(C(C)(C)C)nc2-c2ccc3c(c2)OCO3)n1 | 133 | -6.97 |
| c1ccc2c(c1)CCCC2C1=NCCN1 (configuration not stated) [tetrahydrozoline-hcl] | 115 | -0.491 |
| CN(C)CCC(c1ccc(Br)cc1)c1ccccn1 (configuration not stated) [brompheniramine] | 138 | -5.17 |
| COc1cc(Nc2ncc(F)c(Nc3ccc4c(n3)NC(=O)C(C)(C)O4)n2)cc(OC)c1OC | 112 | -1.11 |
| CCOC(=O)c1ncn2c1CN(C)C(=O)c1cc(F)ccc1-2 [Flumazenil] | 110 | 1.57 |
| CC1(C)CC(=O)c2c(C(F)(F)F)nn(-c3ccc(C(N)=O)c(N[C@H]4CC[C@H](O)CC4)c3)c2C1 | 178 | 12.3 |
| CCCCN(Cc1ccc(C(=O)NO)cc1)C(=O)Nc1ccccc1 [nexturastat-a] | 105 | 6.74 |
| CC(=O)Nc1cccc(N2C(=O)N(C3CC3)C(=O)C3C(Nc4ccc(I)cc4F)N(C)C(=O)C(C)C32)c1 (configuration not stated) | 140 | -4.08 |
